A short description of experiment [1]: CCTE_Shafer_MEA_acute_cross_correlation_area: CCTE's Neural Acute Assay for Area of Cross Correlation, Shafer Lab (AID 2284024).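 Further: curves fitted for loss of cross-correlation area so actives lower synchrony.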 The method in brief:
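Rat primary cortical neurons on 48-well MEA, DIV 13 or 15; compounds 0.03-40 uM. Baseline and post-exposure 40 min recordings at 37 C; percent change in area under pooled inter-electrode cross-correlation near zero lag, relative to DMSO.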

The nature of experiment [2]: CCTE_Shafer_MEA_acute_cross_correlation_HWHM: CCTE's Neural Acute Assay for Cross Correlation at Half Width at Half Maximum, Shafer Lab (AID 2284026).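 Further: percent change per well from pre-dose baseline in spike cross-correlogram half width; hits are a decrease in cross-correlogram half width relative to DMSO.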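 On outcome: spontaneous network firing of rat primary cortical neurons on multiwell microelectrode arrays.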 The method in brief:
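Rat primary cortical neurons on 48-well MEA plates; 40-min baseline and 40-min post-exposure recordings at 37 C on DIV 13 or 15, compounds 0.03-40 uM. Spikes detected at 8x rms noise; percent change in cross-correlogram HWHM per well vs baseline.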

A short description of experiment [3]: CCTE_Shafer_MEA_acute_synchrony_index: CCTE's Neural Acute Assay for Synchrony, Shafer Lab (AID 2284027).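 Further: network synchrony index of spontaneous spiking in primary rat cortical neurons on MEAs; fitted for loss of signal so actives lower synchrony relative to DMSO.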 The method, boiled down:
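Spontaneous firing of mature rat cortical networks is captured extracellularly on microelectrode arrays at 37 C, with wells needing ≥10 active electrodes. Each compound (0.03-40 uM) is judged by the change in synchrony index from baseline over 40 min.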

Experiment [4] can be described thus: CCTE_Deisenroth_AIME_384WELL_CTox_Active: Cytotoxicity Assessment (CTOX) in CCTE's 384-well Estrogen Receptor Transactivation Assay with AIME metabolic competence (metabolism positive), Deisenroth Lab (AID 2284037; active means hit-call score of the fitted dose curve at least 0.9, where 1 is the maximum;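 further: activity means signal loss indicating cell death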). The method, boiled down: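 Cytotoxicity in VM7Luc4E2 breast cells, 24 hour, measured as protease-substrate fluorescence loss, after 2-hour metabolic conditioning with induced rat hepatic S9 in alginate microspheres. Concentrations 0.002 - 200 uM, 10 points, bidirectional fitting.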

Experiment [5] is described as follows: CCTE_Deisenroth_AIME_384WELL_CTox_Inactive: Cytotoxicity Assessment (CTOX) in CCTE's 384-well Estrogen Receptor Transactivation Assay without AIME metabolic competence (metabolism negative), Deisenroth Lab (AID 2284039; active means hit-call score of the fitted dose curve at least 0.9, where 1 is the maximum;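 further: cell viability via live-cell protease substrate cleaved to fluorescent probe; cells exposed 24 h to medium preincubated 2 h with alginate-water beads without S9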). The method in brief:
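VM7Luc4E2 cells, metabolism-negative arm: test chemicals (0.002–200 uM, 10 points) pre-incubated 2 h with alginate-water microspheres, then medium transferred to cells for 24 h. Viability read as protease-substrate cleavage to fluorescent probe; loss-of-signal, bidirectional fitting.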

The target of experiment [6] is Estrogen receptor (Homo sapiens) (UniProt P03372). Briefly: CCTE_Deisenroth_AIME_384WELL_LUC_Shift: CCTE's 384-well Estrogen Receptor Transactivation Assay with AIME metabolic competence data shift (ERTA luciferase; difference in metabolism positive and negative), Deisenroth Lab (AID 2284041).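 Further: shift is response with S9 minus without S9 so positive means metabolism raised ER signal.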 The method in brief:
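Test chemicals (0.002–200 uM, 10-point) were pre-incubated 2 h with alginate microspheres containing phenobarbital/beta-naphthoflavone-induced male Sprague Dawley rat liver S9 or water, then medium was transferred to VM7Luc4E2 cells for 24 h luciferase readout; shift = S9-positive minus S9-negative normalized response.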

The target is the same in experiment [7]. The experiment is described as follows: CCTE_Deisenroth_AIME_384WELL_LUC_Active: CCTE's 384-well Estrogen Receptor Transactivation Assay with AIME metabolic competence (ERTA luciferase; metabolism positive), Deisenroth Lab (AID 2284030; active means hit-call score of the fitted dose curve at least 0.9, where 1 is the maximum). The method, boiled down:
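Chemicals (10-point, 0.002-200 uM) were first incubated 2 hours with alginate-immobilized induced male Sprague Dawley rat liver S9. The conditioned medium was then applied to VM7Luc4E2 cells for 24 hours, with ER luciferase induction read by luminescence relative to 17beta-estradiol.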

For experiment [8] the target is unchanged. Briefly: CCTE_Deisenroth_AIME_384WELL_LUC_Inactive: CCTE's 384-well Estrogen Receptor Transactivation Assay without AIME metabolic competence (ERTA luciferase; metabolism negative), Deisenroth Lab (AID 2284038; active means hit-call score of the fitted dose curve at least 0.9, where 1 is the maximum;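 further: VM7Luc4E2 breast cells given medium preincubated 2 h with S9-free microspheres; hits raise estrogen receptor luciferase signal so potencies reflect agonists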). The method in brief:
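Chemicals (10-point series, 0.002 - 200 uM) were incubated 2 hours with alginate-water microsphere lids lacking S9, then the conditioned medium was transferred to VM7Luc4E2 breast cells for 24 hour. Luciferase induction was read by bioluminescence, fitted upward relative to 17beta-estradiol.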

A short description of experiment [9]: CCTE_Shafer_MEA_dev_firing_rate_mean: CCTE's Neural Network Formation Assay for Mean Firing Rate, Shafer Lab (AID 2284031).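 On AC50: curve fitted for loss of firing so AC50 reflects decreased mean firing rate.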 The method in brief:
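Developing rat cortical networks on MEA plates undergo 12-day compound exposure. Firing frequency, averaged across active electrodes, is integrated as area under the curve over four recording days, referenced to DMSO.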

Experiment [10] can be described thus: CCTE_Shafer_MEA_dev_per_burst_spike_percent: CCTE's Neural Network Formation Assay for Percent of Spikes in a Burst, Shafer Lab (AID 2284032).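 On AC50: fitted as a decrease in burst spike percentage below DMSO baseline.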 The method in brief: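 Rat primary cortical neurons on 16-electrode MEA wells, dosed from plating day 0 for 12 days with renewal on DIV 5 and 9; spikes-in-bursts percentage averaged over bursting electrodes, collapsed as AUC across days 5, 7, 9, 12; loss direction versus DMSO.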

A short description of experiment [11]: CCTE_Shafer_MEA_dev_active_electrodes_number: CCTE's Neural Network Formation Assay for Number of Active Electrodes, Shafer Lab (AID 2284040; active means hit-call score of the fitted dose curve at least 0.9, where 1 is the maximum;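 further: potency for loss of active electrodes versus DMSO so lower counts are hits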). The method, boiled down: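 Rat cortical primary cultures, 1.5 x 10^5 cells/well, PEI-coated MEA, laminin drop. Continuous exposure DIV 0–12; full media/compound change DIV 5, 9. Readout: electrodes with mean firing ≥5 spikes/min; AUC across days; loss vs DMSO.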

Experiment [12] in a line: CCTE_Shafer_MEA_dev_burst_rate: CCTE's Neural Network Formation Assay for Burst Rate, Shafer Lab (AID 2284042).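 On AC50: potency for loss of burst rate below DMSO control.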 The method in brief:
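Primary rat cortical neurons on PEI-coated 48-well MEA plates (laminin added with cells at plating) (16 electrodes/well), exposed from plating to day 12, dosing renewed at DIV 5 and 9. Burst rate averaged over active electrodes, recorded DIV 5, 7, 9, 12, summarized as AUC; loss versus DMSO.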

Experiment [13] can be described thus: CCTE_Shafer_MEA_dev_bursting_electrodes_number: CCTE's Neural Network Formation Assay for Number of Bursting Electrodes, Shafer Lab (AID 2284043; active means hit-call score of the fitted dose curve at least 0.9, where 1 is the maximum;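 further: potency is for loss of bursting electrodes relative to DMSO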). The method in brief:
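Read-out is the per-well number of electrodes bursting at least once every 2 minutes, recorded on days 5, 7, 9 and 12 and collapsed by trapezoidal area under the curve. Cultures were primary rat cortical neurons on MEA plates, treated continuously from plating.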

A short description of experiment [14]: CCTE_Shafer_MEA_dev_per_burst_interspike_interval: CCTE's Neural Network Formation Assay for Burst Interspike Interval, Shafer Lab (AID 2284044).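 Further: mean spike spacing inside bursts as AUC over recordings on days 5 7 9 12.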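 On AC50: potency for a decrease of within-burst interspike interval below DMSO level.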 The method in brief: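 Primary rat cortical neurons on 48-well MEA plates, exposed from day 0 through day 12, treatment renewed at DIV 5 and 9. Within-burst interspike interval recorded days 5, 7, 9, 12, well-averaged, summarised as AUC; negative fit versus DMSO.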

Experiment [15] can be described thus: CCTE_Shafer_MEA_dev_interburst_interval_mean: CCTE's Neural Network Formation Assay for Mean Interburst Interval, Shafer Lab (AID 2284046).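 Further: well-mean interburst interval of bursting electrodes as AUC over four recording days; curve fitted for decrease in interburst interval relative to DMSO.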 The method, boiled down:
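Recordings on days 5, 7, 9 and 12 give well-mean interburst interval across actively bursting electrodes, summarized as area under the curve. Cultures: rat cortical neurons, continuous exposure from day 0, compound renewed at feeds; decrease analyzed versus DMSO.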

Experiment [16] in a line: CCTE_Shafer_MEA_dev_inter_network_spike_interval_mean: CCTE's Neural Network Formation Assay for Mean Inter-network Spike Interval, Shafer Lab (AID 2284047).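 On AC50: potency for a decrease in mean inter-network spike interval below DMSO.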 The method in brief: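 Primary rat cortical neurons on 16-electrode MEA wells, exposed from plating day 0 through DIV 12, compound renewed at DIV 5 and 9 media changes. Mean interval between network-spike peaks recorded DIV 5, 7, 9, 12; collapsed as trapezoidal AUC, fitted downward versus DMSO.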

Experiment [17] can be described thus: CCTE_Shafer_MEA_dev_network_spike_number: CCTE's Neural Network Formation Assay for Number of Network Spikes, Shafer Lab (AID 2284048).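 Further: synchronized bursts across electrodes counted on days 5 7 9 12 and integrated as AUC.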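 On AC50: fit as a loss of signal meaning fewer network spikes than DMSO.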 The method in brief: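 Developing networks of primary rat cortical neurons are treated over 12 days starting at plating, with media and compound fully replaced on DIV 5 and 9. Network spike counts from four recording days are integrated as trapezoidal AUC.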

The target of experiment [18] is Estrogen receptor (Homo sapiens) (UniProt P03372). The experiment is described as follows: CCTE_Deisenroth_AIME_96WELL_LUC_Inactive: CCTE's 96-well Estrogen Receptor Transactivation Assay without AIME metabolic competence (ERTA luciferase; metabolism negative), Deisenroth Lab (AID 2284025; active means hit-call score of the fitted dose curve at least 0.9, where 1 is the maximum). The method in brief: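 VM7Luc4E2 breast cells, luciferase read 24 h after dosing with medium pre-incubated 2 h on alginate-water lids (metabolism negative). 10-point series 0.002–200 uM, single technical replicate, n≥4; fit relative to 17beta-estradiol.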

A short description of experiment [19]: CCTE_Deisenroth_AIME_96WELL_CTox_Active: Cytotoxicity Assessment (CTOX) in CCTE's 96-well Estrogen Receptor Transactivation Assay with AIME metabolic competence (metabolism positive), Deisenroth Lab (AID 2284028; active means hit-call score of the fitted dose curve at least 0.9, where 1 is the maximum). The method, boiled down: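 Chemicals (0.002–200 uM) were first incubated 2 h with alginate-immobilized phenobarbital/beta-naphthoflavone-induced male rat liver S9; conditioned medium then went onto VM7Luc4E2 cells for 24 h, with viability read by protease-substrate fluorescence, fitted bidirectionally.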

The nature of experiment [20]: CCTE_Deisenroth_AIME_96WELL_CTox_Inactive: Cytotoxicity Assessment (CTOX) in CCTE's 96-well Estrogen Receptor Transactivation Assay without AIME metabolic competence (metabolism negative), Deisenroth Lab (AID 2284029; active means hit-call score of the fitted dose curve at least 0.9, where 1 is the maximum). The method in brief: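 Chemicals (10-point series, 0.002-200 uM) were incubated 2 h with alginate-water microspheres lacking S9. The conditioned medium was then transferred onto VM7Luc4E2 cells for 24 h. Viability was measured by protease-substrate cleavage to a fluorescent probe, with loss of signal fitted bidirectionally; n≥4 experimental replicates.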

Among the data in PubChem BioAssay (EPA / NIEHS) are outcome and AC50 values, retold here.

Molecules are shown by their SMILES. Values joined by “and” are separate entries in the source; they are usually repeats but may differ in a detail not shown here. Equal values may be shown once. Results filed as inconclusive are left out. Active and inactive are the calls of the source. How the source made its calls, unless noted: active means hit-call score of the fitted dose curve at least 0.9, where 1 is the maximum; inactive means score below 0.9.

Estrogen receptor (Homo sapiens), sequence (P03372 whole entry, looked up): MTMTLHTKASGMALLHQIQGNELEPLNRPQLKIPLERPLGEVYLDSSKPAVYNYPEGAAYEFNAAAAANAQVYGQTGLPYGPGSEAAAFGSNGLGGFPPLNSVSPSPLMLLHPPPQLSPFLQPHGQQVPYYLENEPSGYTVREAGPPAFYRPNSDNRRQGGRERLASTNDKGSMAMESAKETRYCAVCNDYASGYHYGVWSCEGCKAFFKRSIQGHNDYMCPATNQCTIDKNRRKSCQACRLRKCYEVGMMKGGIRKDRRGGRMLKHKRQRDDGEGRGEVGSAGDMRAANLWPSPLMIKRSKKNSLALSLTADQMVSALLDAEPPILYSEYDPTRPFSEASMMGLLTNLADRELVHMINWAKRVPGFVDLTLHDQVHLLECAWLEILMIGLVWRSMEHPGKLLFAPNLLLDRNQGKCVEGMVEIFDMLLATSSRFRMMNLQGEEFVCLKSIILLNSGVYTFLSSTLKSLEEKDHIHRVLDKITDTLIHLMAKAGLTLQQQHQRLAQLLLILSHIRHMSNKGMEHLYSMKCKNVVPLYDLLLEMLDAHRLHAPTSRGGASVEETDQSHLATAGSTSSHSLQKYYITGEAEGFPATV

For orientation: AC50 means the concentration giving half of the maximal activity seen. Consider `C=CCc1cc(S(=O)(=O)c2ccc(O)c(CC=C)c2)ccc1O`, for which the result in experiment [1], in experiment [2], in experiment [3], in experiment [5] and in [6] was inactive. For the same compound, the AC50 in experiment [4] is 169000 nM (active).

Take `O=S(=O)(O)c1ccc(N=Nc2c(O)ccc3cc(S(=O)(=O)O)ccc23)cc1`: the call in experiment [1], in experiment [2] and in experiment [3] was inactive.

As for `COS(C)(=O)=O`, the result in experiment [7], in experiment [4], in experiment [8], in experiment [5] and in experiment [6] was inactive.

For `COc1cc2c(c(OC)c1OC)-c1ccc(OC)c(=O)cc1[C@@H](NC(C)=O)CC2`, the compound was classed as inactive in experiment [1], in experiment [2], in experiment [3], in experiment [7], in experiment [8] and in [6]. The AC50 in [9] was 17.9 nM (active); in experiment [10], 28.5 nM (active); in experiment [4] it was 19800 nM (active); in [5], 19800 nM (active); in experiment [11], 28.4 nM (active); in experiment [12] it was 27.6 nM (active). In addition, the half-maximal activity concentration (AC50) was 27 nM (active) in [13]; 6.47 nM (active) in experiment [14]; 15.9 nM (active) in [15]; 26.2 nM (active) in [16]; 26 nM (active) in experiment [17].

Turning to `CCOc1ccc2[nH]cc(C(=O)NCc3ccccc3)c(=O)c2n1`, the compound was called inactive in experiment [7], in experiment [9], in experiment [10], in [8], in experiment [6] and in experiment [12]. In addition, the compound was called inactive in experiment [14], in [15], in experiment [16] and in experiment [17]. Besides, the AC50 in experiment [11] is 1230 nM (active); in experiment [13], 804 nM (active).

As for `CC(C)C(=O)Nc1ccc([N+](=O)[O-])c(C(F)(F)F)c1`, the result in experiment [1] and in [3] was inactive. For the same compound, the concentration at half-maximal activity (AC50) in [2] is 5730 nM (active).

As to `C[C@@H](Oc1ccc(CNC(=O)c2cccnc2Oc2ccc3c(c2)OCO3)c(F)c1)C(=O)O`, the result in experiment [7], in experiment [4], in experiment [8], in [5] and in experiment [6] was inactive.

Take `Cn1c(=O)c2[nH]cnc2n(C)c1=O`: the compound was called inactive in experiment [1], in experiment [2] and in experiment [3].

With `CCCc1ccccc1`, the compound was called inactive in experiment [1], in experiment [2], in experiment [3], in experiment [7], in experiment [4] and in [8]. Moreover, the compound was called inactive in experiment [5] and in [6].

For the compound `CCN(CC)C(=S)SSC(=S)N(CC)CC`, the compound was called inactive in [18], in [19], in experiment [20], in [7], in experiment [4] and in experiment [5]. In experiment [6], the result was inactive. The concentration at half-maximal activity (AC50) in experiment [9] was 98.7 nM (active) and 42.1 nM (active); in [10], 143 nM (active) and 47.8 nM (active); in experiment [11], 118 nM (active) and 54.8 nM (active); in experiment [12] it was 124 nM (active) and 50 nM (active); in [13], 108 nM (active) and 46.3 nM (active); in [14], 157 nM (active) and 39.7 nM (active). In addition, the concentration at half-maximal activity (AC50) is 200 nM (active) and 55.2 nM (active) in [15]; 225 nM (active) and 91.6 nM (active) in [16]; 102 nM (active) and 52.1 nM (active) in experiment [17].

Regarding `CCCCC(CC)C(=O)OCCOCCOCCOC(=O)C(CC)CCCC` (centres undefined), the compound was called inactive in [1], in [2], in experiment [3], in [7], in experiment [8] and in [6].
